# Data taken from ChEMBL document CHEMBL3988442, “University of Dundee, Small-Polar-MMV Screening Library” (2021).
# Out of some 69,000 compounds screened, about 950 (1.4%) showed an effect of 50% or more. The full list was thinned out, with strong results kept by preference.
# System: Mycobacterium tuberculosis
# Experiment: Cornell M. t heat shock assay; also: in the data most compounds retested in dose-response had high values
# Assay type: functional, organism-based
# Parameters: dose or concentration left out as unconfirmed
row,Structure (SMILES),Percent Effect
1,Cc1nc(CN2CCC3(CCCO3)CC2)c2ccccn12,77.67%
2,Cc1cccc(CNC2CCCc3c2cnn3Cc2ccccc2)c1.Cl (centres undefined),-5.892%
3,CC(=O)N1CCCC1c1nnn2cc(NCc3cccnc3)ccc12.O=C(O)C(F)(F)F.O=C(O)C(F)(F)F (centres undefined),27.19%
4,O=C(O)C(F)(F)F.O=C(O)C(F)(F)F.O=c1ccc2c(n1Cc1cccnc1)CCN(Cc1ccoc1)CC2,-14.95%
5,CN1CC(C)(C)CN(C(=O)CCc2ccccc2)CC1=O,21.51%
6,c1cc(-c2nc(CN3CCc4c(ncn4C4CC4)C3)cs2)cs1,24.33%
7,Cc1nnc(NC(=O)CN2CCCC(Cn3cncn3)C2)s1 (centres undefined),2.027%
8,Cc1ccnc(NC(=O)c2[nH]nc(C(C)C)c2Br)c1,68.96%
9,O=C1CN(C(=O)c2ccc(Cl)cc2)CC(O)CN1Cc1cccs1 (centres undefined),16.61%
10,O=C(O)C(F)(F)F.O=C(c1cccnc1)N1C[C@H]2CN(Cc3cccc(F)c3)C(=O)[C@H]2C1,-29.23%
11,CN1CC(=O)N(c2ccsc2)CC12CCN(Cc1cnn(C)c1)C2.O=C(O)C(F)(F)F.O=C(O)C(F)(F)F (centres undefined),-44.55%
12,CC(C)(C)c1cnc(CNCC2CCCN2c2cccnn2)o1 (centres undefined),-26.2%
13,CC(O)CNc1nc(-c2cccnc2)nc2c1CCC2 (centres undefined),6.387%
14,O=C(O)C(F)(F)F.O=C(O)C(F)(F)F.O=C(c1ccnnc1)N1C[C@@H]2OCCN(CCN3CCCC3)[C@@H]2C1,-5.03%
15,Cc1cccc(CN2C[C@@H]3CN(C(=O)c4cnccn4)C[C@@H]3C2=O)n1.O=C(O)C(F)(F)F,-21.43%
16,Cc1cccnc1CN1CCN(c2noc(-c3ccccc3)n2)CC1,100.3%
17,CC(C)c1cc(CN2CCC(N)CC2)no1,-1.347%
18,CN(C)CC(=O)N1CCC2(CC1)CN(Cc1cccnc1)C(=O)CO2,-16.01%
19,CN(C)C(=O)CN1CCc2ncnc(N(C)C)c2CC1.O=C(O)C(F)(F)F,23.34%
20,COCCC(=O)Nc1ccnn1-c1ccccc1,-7.442%
21,Cc1cc(C)n(CC2CCCN2Cc2nc(N)c3ccccc3n2)n1 (centres undefined),96.02%
22,O=C(NCC(O)c1ccc(F)c(F)c1)c1ccccc1F (centres undefined),-2.812%
23,CC(c1cccc(-c2nccn2CCc2ccccn2)c1)N(C)C (centres undefined),-27.93%

row,Structure (SMILES),Percent Effect
1,CCOC(=O)CNC(=O)C1OC(c2ccccc2)=NN1C(C)=O (centres undefined),54.14%
2,C[S+]([O-])c1nncn1CC(=O)c1ccc(OC(F)F)cc1 (centres undefined),27.46%
3,O=C(Nc1cccc(F)c1)C1CCCN1c1nccs1 (centres undefined),8.306%
4,CC(=O)NC1CCN(c2cc(C3CCNCC3)nc(C)n2)C1 (centres undefined),-7.027%
5,CC(C)n1ccnc1CN1CCOC(CC2CCCCC2)C1 (centres undefined),50.37%
6,Cc1nnc2n1CCN(Cc1csc(-c3cnn(C)c3)n1)C2,-22%
7,Cc1oncc1C(=O)N1CC[C@@H]2[C@@H]1CC(=O)N2Cc1cccnc1.O=C(O)C(F)(F)F,26.27%
8,CCc1nnc2n1CC(CNCC1CCCC1)CC2 (centres undefined),-14.79%
9,O=C(O)C(F)(F)F.O=C(c1ccc[nH]1)N1CCc2c(COCC3CC3)cncc2C1,-0.4009%
10,CCN1CCC2(CC1)CC(NC(=O)c1c[nH]cn1)c1ccccc1O2 (centres undefined),11.74%
11,Cc1ccc(CNC(c2ccc(F)cc2)c2nccn2C)o1 (centres undefined),74.11%
12,CC(C)Nc1nc(N2CCCC2)nc2c1CN(C)CC2,4.665%
13,O=C(O)CCCC(=O)N1CCC(c2noc3cc(F)ccc23)CC1,20.09%
14,Cc1cc(CN(C)CCC(O)c2ccccc2)no1 (centres undefined),50.59%
15,Cc1csc(CN2CC[C@H]3C[C@H](c4nc(C)no4)O[C@@H]3C2)n1.O=C(O)C(F)(F)F,-42.3%
16,CC(C)(C)C(=O)N1C[C@H](c2ccsc2)[C@H]2CN(C3CCCC3)CC[C@H]21.Cl,-4.306%
17,N#Cc1ccc(N2CCC3(CCC(=O)N3Cc3cccnc3)CC2)nc1.O=C(O)C(F)(F)F.O=C(O)C(F)(F)F,16.15%
18,COc1ncccc1CN1C[C@@H]2COC[C@]2(CNS(C)(=O)=O)C1.O=C(O)C(F)(F)F.O=C(O)C(F)(F)F,-54.94%
19,CCC(=O)N1CCC(c2cncc(Oc3cccnc3)n2)CC1,-19.43%
20,Cl.FC(F)(F)c1nc(C2CCNCC2)no1,-8.269%
21,O=C(C1CCCCO1)N1CCc2ncnc(NCc3ccon3)c2CC1 (centres undefined),17.45%
22,COCc1nc2cc(NCc3ccc(C)o3)ccc2o1,60.09%
23,COc1cccc(OC)c1CNC(Cc1ccsc1)c1ccc(C)cn1 (centres undefined),103.5%

row,Structure (SMILES),Percent Effect
1,Cc1cc(C(=O)N2CCN(c3nc4ccccc4s3)CC2)no1,-15.49%
2,Cn1ccc(C(=O)Nc2nccn2Cc2ccccc2Cl)cc1=O,54.71%
3,COc1ncc(-c2cc(-c3ccn(C)c3)nc(N)c2C#N)cn1,-43.44%
4,CSc1ccc(C(=O)N2CC(=O)N(Cc3cccs3)CC(O)C2)cc1 (centres undefined),29.81%
5,Cl.O=C(CN1CCCC1=O)N1CCC(O)(Cn2ccc3ccncc32)CC1,9.776%
6,CNC(=O)C1Cn2ccnc2C2(CCN(Cc3ccncc3)CC2)O1.O=C(O)C(F)(F)F.O=C(O)C(F)(F)F.O=C(O)C(F)(F)F (centres undefined),-2.036%
7,Cc1c[nH]c(C2CCCN(Cc3ccccc3C(=O)O)C2)n1.O=CO (centres undefined),-20.14%
8,O=C(O)C(F)(F)F.O=C(O)C(F)(F)F.c1csc(CN2C[C@@H]3COC[C@]3(COCc3ccncc3)C2)c1,-17.61%
9,O=C(N[C@@H]1CN(Cc2ccoc2)C[C@@H]2CCCO[C@@H]21)C1CCC1,51.5%
10,CCc1nnc2n1CCN(Cc1ncc(-c3ccc(F)cc3)o1)C2,-9.541%
11,CCO[C@@H]1CC[C@H]2[C@H]1OCCN2CC1CCC1.O=C(O)C(F)(F)F,-27.51%
12,CCC1CN(C(=O)c2csc3nc(-c4ccc(Cl)cc4)cn23)CCN1 (centres undefined),59.48%
13,CC/N=c1\nc(NCC)nc2n1C(O)(Nc1cc(C)ccc1C)CS2 (centres undefined),7.529%
14,Cc1cccc(CC(=O)N2CCN(c3nccn3C)CC2)c1.Cl,-13.18%
15,Cc1ccc(Cl)cc1N1CCC(CNC(=O)Cn2cccn2)C1 (centres undefined),6.122%
16,Cc1cnc(CN(C)C2CCN(CC(=O)Nc3nncs3)C2)o1.O=C(O)C(F)(F)F (centres undefined),-4.89%
17,CN(C)CCOCC1CN(Cc2ccncc2)Cc2nnn(C)c21.O=C(O)C(F)(F)F.O=C(O)C(F)(F)F.O=C(O)C(F)(F)F (centres undefined),-16.03%
18,COc1ccc(C[C@H]2CN(Cc3ccoc3)CC[C@H]2OC)cc1.O=C(O)C(F)(F)F,23.61%
19,Cc1ccc(C(=O)N2CCc3ncnc(-c4cnn(C)c4)c3CC2)cn1.O=C(O)C(F)(F)F,-33.4%
20,C[C@H]1CN(C(=O)c2ccoc2)C[C@@]12CCN(CCN(C)C)C2=O.O=C(O)C(F)(F)F,-17.94%
21,c1cnn(CCNCc2csc(-c3ccsc3)n2)c1,52.72%
22,CCn1ccnc1CN1CCN(c2cc(C)nc(C3CCCN3)c2)CC1.Cl (centres undefined),-8.62%
23,Cl.NC(=O)c1ccc(C2CCCNC2)nc1 (centres undefined),6.817%

row,Structure (SMILES),Percent Effect
1,CN(C)[C@@H]1CCN(C(=O)c2ccsc2)[C@H]1Cc1cccnc1.O=C(O)C(F)(F)F.O=C(O)C(F)(F)F,-16.81%
2,CCCN1CCN(Cc2cc(Cl)cc(Cl)c2)[C@H]2CS(=O)(=O)C[C@H]21,31.79%
3,Cc1nc2c(c(NCc3cc4ccccc4s3)n1)CCNCC2,-9.753%
4,CC(=O)N1CCN(C(=O)Cc2cnc(-c3c(Cl)cccc3Cl)s2)CC1,3.544%
5,Cc1sc2nc(CCN)nc(N3CCN(S(C)(=O)=O)CC3)c2c1C,12.46%
6,CCN(Cc1c(F)cccc1Cl)c1cc(C2CCNCC2)nc(C)n1,69.57%
7,CCn1nc(C)c2nc(C)nc(NCCCn3cccn3)c21,-3.879%
8,CN(C)CCn1c2c(ccc1=O)CC(NCc1cnn(C)c1)CC2.O=C(O)C(F)(F)F.O=C(O)C(F)(F)F (centres undefined),21.9%
9,Fc1cccc(CN2CCC(c3noc(-c4cnccn4)n3)CC2)c1F,-19.36%
10,CC(C)c1cc(C(=O)N2CCCC(n3cncn3)C2)n[nH]1 (centres undefined),-20.76%
11,CC(Cn1cccn1)NC(=O)Nc1ccc(F)cc1 (centres undefined),97.32%
12,Cc1nc(CN2C[C@@H]3CN(C(=O)c4ccnnc4)C[C@@H]3C2=O)cs1.O=C(O)C(F)(F)F,0.6336%
13,Cc1nc[nH]c1CN1C[C@@H]2CC[C@H](C1)N(C(=O)CCn1cncn1)C2,2.899%
14,CCCNC(c1cccnc1)c1ccc(F)c(C)c1.Cl.Cl (centres undefined),-18.54%
15,CNC(=O)C1CCN(Cc2nc(-c3ccc(SC)cc3)oc2C)C1 (centres undefined),12.81%
16,Cc1cc(NCCNc2ncccc2C)n2nc(C)cc2n1,16.17%
17,CC1c2ncc(Cn3cccn3)n2CCN1c1ncccn1.O=C(O)C(F)(F)F (centres undefined),40.47%
18,COCCN1CC[C@H]2OCC[C@@H](C(=O)N3CCCO3)[C@H]2C1.O=C(O)C(F)(F)F,-19.22%
19,COc1c(CNC2CCCOc3ccc(F)cc32)c(C(C)C)nn1C.Cl (centres undefined),-10.1%
20,OC1(CN2CCCC2)CCCN(Cc2c[nH]c(CC3CCCC3)n2)C1 (centres undefined),109.3%
